Experimental data published in PubChem BioAssay AID720504 (National Center for Advancing Translational Sciences (NCATS), 2013).
Among all 360,000 compounds or so, about 10,000 (2.8%) were called active. Roughly 4% stayed inconclusive and do not appear here. The sample as a whole holds a higher share of actives than the screen did. A number with no mark means an inactive call. Calls come from the whole dose curve; as a rule, active = well fitted inhibition curve with a large enough effect; inconclusive = small, poorly fitted or top-dose-only effect; inactive = flat fitted curve, though single readings scatter.
% is set by controls: 0 for no effect and ±100 for the full control effect; potency is the fitted concentration of half-maximal effect.
Note: nearly all actives have a fitted effect of over 65% in size.
Throughout, for max response, negative = inhibition: series mostly up to about 57 µM.

These compounds were tested against Serine/threonine-protein kinase PLK1 (Homo sapiens) (UniProt P53350) (assay: qHTS for Inhibitors of PLK1-PDB (polo-like kinase 1 - polo-box domain): Primary Screen). Conditions: Plk1 PBD binding of FITC phosphopeptide, fluorescence polarization.
Serine/threonine-protein kinase PLK1 (Homo sapiens), sequence (P53350 whole entry, looked up, the tested form may be a part): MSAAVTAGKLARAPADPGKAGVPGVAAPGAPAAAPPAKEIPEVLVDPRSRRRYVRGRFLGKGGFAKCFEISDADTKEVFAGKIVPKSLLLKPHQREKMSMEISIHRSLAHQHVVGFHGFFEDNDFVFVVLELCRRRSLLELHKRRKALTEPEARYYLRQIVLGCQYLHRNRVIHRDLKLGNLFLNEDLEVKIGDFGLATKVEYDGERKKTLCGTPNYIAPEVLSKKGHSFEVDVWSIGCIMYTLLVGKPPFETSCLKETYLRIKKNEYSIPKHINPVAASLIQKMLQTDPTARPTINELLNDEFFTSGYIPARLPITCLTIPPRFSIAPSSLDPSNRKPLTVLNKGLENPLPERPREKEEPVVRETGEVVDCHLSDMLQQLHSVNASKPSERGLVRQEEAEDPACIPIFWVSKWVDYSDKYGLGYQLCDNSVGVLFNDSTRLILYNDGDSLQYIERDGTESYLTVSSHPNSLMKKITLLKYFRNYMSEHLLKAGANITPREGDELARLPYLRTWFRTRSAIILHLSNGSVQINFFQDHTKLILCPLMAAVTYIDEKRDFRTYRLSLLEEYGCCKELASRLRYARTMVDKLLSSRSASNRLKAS
With `CCc1nc2ccc(C(=O)N(C)CCN(C)C)cn2c1N(CC)CCOC` the max response, negative = inhibition was -14.3%.
In the case of `Cc1cccc(N2CCN(C(=O)C3CCN(S(=O)(=O)c4cnc[nH]4)CC3)CC2)c1C`, the max response, negative = inhibition was 3.15%.
`O=C(NCc1cccnc1)c1cc(C2CCCN(C(=O)CCCc3ccccc3)C2)on1` (stereo not drawn) was tested, and the max response, negative = inhibition was 7.06%.
Work on `N#CCCN(C(=O)Nc1ccc(Cl)c(Cl)c1)C1CCCCC1` yielded a max response, negative = inhibition of 9.26%.
Compound `O=c1[nH][nH]c2c1[C@H](c1ccc(Cl)cc1)O[C@H](CCc1ccccc1)C2` has a max response, negative = inhibition of -16.9%.
`C[C@H](CO)N1C[C@H](C)[C@@H](CN(C)C(=O)c2cnccn2)Oc2ncc(Br)cc2C1=O` was tested, and the max response, negative = inhibition was -5.95%.
`N#Cc1c(-c2ccc(F)cc2)nc(-c2ccccc2)[nH]c1=O` gave a max response, negative = inhibition of -13.6%.
In the case of `Cn1c(=O)oc2cc(S(=O)(=O)NCCC(=O)NCc3ccccc3Cl)ccc21`, the Potency was 23.8 µM (active).
`Cc1ccc(-n2nc3c(=O)n(C(C)C(=O)NCc4ccc5c(c4)OCO5)nc(C)c3c2C)cc1` (stereo not drawn) was tested, and the max response, negative = inhibition was -18.3%.
`CCOc1ccc(S(=O)(=O)N2CCN(C(=S)NCC3CCCO3)CC2)cc1` (stereo not drawn) showed a max response, negative = inhibition of 1.52%.
In the case of `CC(C)c1cc(Cn2c3ccccc3c(=O)n2C(C)Cn2cc(C3CC3)nn2)on1` (stereo not drawn), the max response, negative = inhibition was -4.91%.
`O=C1NC[C@H](CCCCN2C[C@H](Cc3ccc(O)cc3)N(CC3CCCCC3)C(=O)C2=O)N(CCc2ccccc2)C1=O` gave a max response, negative = inhibition of -5.25%.
For `COC(=O)c1ccc(NC(=O)C23CC4CC(C2)CC(n2cnc(Cl)n2)(C4)C3)cc1`, the Potency was 23.8 µM (active).
`COCCNC(=O)c1cc2c(Br)ccc(Br)c2nc1N` showed a max response, negative = inhibition of -4.02%.
Compound `Cc1nnc(SCC(=O)N2CCOCC2)[nH]c1=O` has a max response, negative = inhibition of -7.51%.
Compound `Cc1ccc([C@H]2C[C@H](O)[C@@H](n3cc(COC(=O)c4ccccc4)nn3)CN2C(=O)C2CCCCC2)cc1` has a max response, negative = inhibition of -1.5%.
With `COc1ccc(CNC(=O)C2CCN(S(C)(=O)=O)CC2)cc1` the Potency was 21.2 µM (active).
With `CC1(C)Cc2ccccc2-c2[nH]c(=S)[nH]c(=O)c21` the max response, negative = inhibition was -13.9%.
`CC(=O)C1=CCC(c2ccccc2)N(S(=O)(=O)c2ccc(C)cc2)C1` (stereo not drawn) was tested, and the max response, negative = inhibition was -15.4%.
With `NC(=O)c1c(NC(=O)CSc2nnc(-c3ccco3)n2N)sc2c1CCCC2` the Potency was 15 µM (active).
`COc1ccc(C(=O)C(OP(=O)(OC)OC)c2ccccc2OC)cc1` (stereo not drawn) gave a max response, negative = inhibition of -7.71%.
`O=C(CN1CCN(Cc2ccccc2)CC1)NC(c1ccccc1)c1ccccc1` gave a max response, negative = inhibition of -13.1%.
Compound `COc1cccc(C(O)c2nc(-c3ccc(C)c(C)c3)cs2)c1` (stereo not drawn) has a max response, negative = inhibition of -8.07%.
`O=C1CCNCCN1[C@H](CO)Cc1ccccc1` showed a max response, negative = inhibition of -3.76%.
`O=S(=O)(NC(=S)Nc1ccccc1)c1ccc(F)cc1` was tested, and the Potency was 23.8 µM (active).
Work on `O=C(NCCS(=O)(=O)N1CCN(c2ccccc2)CC1)c1ccco1` yielded a max response, negative = inhibition of -3.4%.
Work on `Cc1nc(C(F)(F)F)ccc1C(=O)N1CCC1(C)C(=O)NS(=O)(=O)c1ccccc1Cl` (stereo not drawn) yielded a max response, negative = inhibition of -15.4%.
For `O=C(CCc1ccccc1)Nc1nn[nH]n1`, the Potency was 26.7 µM (active).
For `CN(C(=O)CN1CCN(c2cc(-c3ccc(OCc4ccccc4)cc3)ncn2)CC1)c1ccccc1`, the max response, negative = inhibition was 2.08%.
Compound `COCCCn1cc(CN2CC(N(C)C)CS2(=O)=O)nn1` (stereo not drawn) has a max response, negative = inhibition of 2.09%.
For `CC1(C(=O)NS(=O)(=O)Cc2cccc(Cl)c2)CCN1C(=O)Cc1ccccc1` (stereo not drawn), the max response, negative = inhibition was 0.171%.
`CCCCn1nnnc1C(c1cccc(OC)c1OC)N1CCN(C/C=C/c2ccccc2)CC1` (stereo not drawn) was tested, and the max response, negative = inhibition was -4.93%.
In the case of `CCOC(=O)C1(C)NC(c2ccco2)C2C(=O)N(c3ccccc3)C(=O)C21` (stereo not drawn), the max response, negative = inhibition was -2.81%.
For `CCCOc1ccc(C2C(C(=O)c3ccc(C)o3)=C(O)C(=O)N2CCCn2ccnc2)cc1` (stereo not drawn), the Potency was 23.8 µM (active).
`COC(=O)Cc1ccc(NC(=S)NCc2ccccc2)cc1` was tested, and the max response, negative = inhibition was -14.7%.
In the case of `CCOC(=O)c1cnc(SCC(=O)Nc2cccc(OC)c2)nc1N`, the max response, negative = inhibition was -5.18%.
`CC(C)Cc1ccc(-c2cc3nc(NCc4cccc(Cl)c4)ccn3n2)cc1` was tested, and the max response, negative = inhibition was -0.174%.
For `O=S(=O)(c1ccc(-c2ccccc2)cc1)N1CCCC1`, the max response, negative = inhibition was -5.48%.
`COc1ccc(CN2C[C@H]3CON(C)[C@H]3C[C@H]2c2ccc(-c3cccc(F)c3)cc2)cc1` gave a max response, negative = inhibition of 5.3%.
`CCCOc1ccc(Cn2c(O)cc(=O)[nH]c2=O)cc1` was tested, and the max response, negative = inhibition was -26.3%.
In the case of `NS(=O)(=O)c1ccc(CCNC(=O)CN2C(=O)c3ccccc3S2(=O)=O)cc1`, the max response, negative = inhibition was -4.84%.
`COc1cc(CNc2ncnc3c2ncn3[C@H]2CN(Cc3cccs3)C[C@@H](CO)O2)cc(OC)c1OC` gave a max response, negative = inhibition of -6.55%.
Work on `C=CCOc1ccccc1CNn1c(C)n[nH]c1=S` yielded a max response, negative = inhibition of -12.8%.
`CC(=O)CSc1nc(CCc2ccccc2)c(C#N)c(=O)[nH]1` showed a max response, negative = inhibition of 5.25%.
`O=C(NCC(F)(F)F)c1ccc(S(=O)(=O)NCCc2ccc3c(c2)OCCO3)cc1` showed a max response, negative = inhibition of -0.767%.
For `O=C(Nc1cc(Br)ccc1F)c1nc[nH]c1C(=O)NCc1ccccc1`, the max response, negative = inhibition was -13.2%.
With `COc1ccc(Cl)cc1-c1cc(C(=O)Nc2cc(OC)c(OC)c(OC)c2)[nH]n1` the max response, negative = inhibition was -0.229%.
With `Cc1cc(=O)[nH]c2nnnn12` the Potency was 23.8 µM (active).
With `COc1cc(C=O)ccc1Oc1nnnn1-c1ccccc1` the max response, negative = inhibition was -3.25%.
With `COc1ccc(-c2cc3nc(NCCOc4ccccc4)ccn3n2)cc1` the max response, negative = inhibition was -1.91%.
`COc1ccccc1N1CC(C(=O)Nc2nnc(SCC(=O)NC(C)C)s2)CC1=O` (stereo not drawn) showed a max response, negative = inhibition of -26.4%.
`COc1cc(/C=C/C(=O)Nc2ccc(OC)c(S(=O)(=O)N3CCOCC3)c2)ccc1OCC#N` gave a max response, negative = inhibition of -0.928%.
For `COc1cc(/C=C2\SC(=O)NC2=O)ccc1OCc1ccc(Cl)nc1`, the max response, negative = inhibition was -13.4%.
Compound `CC(C)C1CCN(C(=O)C2CCC(=O)N(C3CCCCCC3)C2)CC1` (stereo not drawn) has a max response, negative = inhibition of 0.565%.
`Cc1ccc(C=O)c([B-](F)(F)F)c1` was tested, and the max response, negative = inhibition was -2.89%.
Work on `CC1(C(=O)NCc2ccco2)Cc2c(-c3ccc4c(c3)OCO4)ccnc2O1` (stereo not drawn) yielded a max response, negative = inhibition of -5.07%.
For `COc1ccc(C2CC(c3cccs3)=NN2C(=O)CCC(=O)O)cc1OC` (stereo not drawn), the Potency was 23.8 µM (active).
Work on `Cc1cccc(N(CC(=O)N2CCCC2)S(C)(=O)=O)c1C` yielded a max response, negative = inhibition of -8.37%.
`CCCc1ccc(-c2c(C)sc(NC(=O)c3ccnn3C)c2C#N)cc1` was tested, and the Potency was 10.6 µM (active).
Work on `O=C(Cc1ccccc1Cl)N1CCN(c2ccccn2)CC1` yielded a max response, negative = inhibition of -14.6%.
`O=C(O)c1ccc(NC(=O)c2cn(-c3ccccc3)nc2-c2ccc(Cl)cc2)cc1` was tested, and the Potency was 26.7 µM (active).
For `COCCCN1C(=O)C(=O)/C(=C(/O)c2ccc3c(c2)CC(C)O3)C1c1cccnc1` (stereo not drawn), the max response, negative = inhibition was -4.58%.
With `COc1cccc(NC(=O)Nc2ccc(F)cc2)c1` the max response, negative = inhibition was -6.36%.
For `Cc1cc(C)nc(NS(=O)(=O)c2ccc(N/C=C\C(=O)c3cccs3)cc2)n1`, the Potency was 26.7 µM (active).
`COC(=O)c1ccc(NC(=S)NN2CCOCC2)cc1` gave a max response, negative = inhibition of -1.75%.
Work on `COc1cc(C(=O)NCc2ccncc2)cc(Br)c1OCc1ccccc1` yielded a max response, negative = inhibition of -15.6%.
For `Cn1nnnc1-c1cc(Cl)cc(Cl)c1`, the Potency was 26.7 µM (active).
`O=S1(=O)CC(N2CCN(Cc3ccccc3F)CC2)CN1Cc1cn(Cc2ccccc2)nn1` (stereo not drawn) was tested, and the max response, negative = inhibition was 0.233%.
Compound `COc1cc(F)ccc1-c1cc(C(=O)NCC2CCCCC2)[nH]n1` has a max response, negative = inhibition of 1.4%.
With `O=C(Cn1nc(CNc2ccc(Cl)cc2)[n+]2c1CCCCC2)c1ccc(Cl)cc1` the Potency was 21.2 µM (active).
`CCCNC(=O)c1cc(C2CCCN(C(=O)c3ccc4c(c3)CCO4)C2)on1` (stereo not drawn) showed a max response, negative = inhibition of -6.48%.
`Cc1nc(SCC(=O)N2CC(=O)Nc3ccccc32)c2c(C)c(C)sc2n1` was tested, and the max response, negative = inhibition was -1.22%.
In the case of `Cc1c(CCC(=O)N[C@@H](CC(C)C)C(=O)O)c(=O)oc2c(C)c3oc4c(c3cc12)CCCC4`, the Potency was 29.9 µM (active).
For `Cc1nc(COc2cccc(Cl)c2)sc1C(=O)/C=C/N(C)C`, the max response, negative = inhibition was 6.79%.
With `CCc1ccc(N(C(=O)c2csnn2)C(C(=O)NC2CCCCC2)c2ccncc2)cc1` (stereo not drawn) the max response, negative = inhibition was -3.61%.
With `Oc1c(Cl)cc(Cl)c(Cl)c1Cc1c(O)c(Cl)cc(Cl)c1Cl` the Potency was 21.2 µM (active).
For `CCOC(=O)c1sc(=NC(=O)/C=C/c2cccs2)n(C)c1C`, the Potency was 26.7 µM (active).
`CCOc1cc(/C=N/n2cnnc2)c(Br)cc1O` gave a max response, negative = inhibition of -5.37%.
With `Cc1ccc(Cl)c(OCC(=O)NN2CCN(C)CC2)c1` the Potency was 23.8 µM (active).
With `COc1ccc(CN(C)C(=O)Cc2ccsc2)c(OC)c1OC` the max response, negative = inhibition was -14.4%.
In the case of `CN1CCN(CCCNC(=O)c2ccc(/C=C3\Oc4ccccc4N(Cc4ccc(Cl)cc4)C3=O)cc2)CC1`, the max response, negative = inhibition was -4.87%.
`CCCCN(CC)CCCNC(=O)CS(=O)(=O)Cc1nc(-c2cccc(OC)c2)oc1C` gave a max response, negative = inhibition of 0.434%.
`COc1ccc(-c2nc(SCC(=O)N3CCCC3)n[nH]2)cc1` was tested, and the max response, negative = inhibition was -1.92%.
`CCc1n[nH]c(=S)n1/N=C/c1c[nH]c2ccc(Br)cc12` was tested, and the Potency was 33.6 µM (active).
With `COc1ccc(OC)c(NC(=O)c2cc(-c3cc(F)ccc3OCC3CCCO3)n[nH]2)c1` (stereo not drawn) the max response, negative = inhibition was 1.76%.
Compound `CCCCCc1c(-c2cccc(Br)c2)ncn1CCc1ccccc1OC` has a max response, negative = inhibition of -9.6%.
`CCCNC(=O)C1(C)CCCN(Cc2c(C)nn(-c3ccccc3)c2C)C1` (stereo not drawn) showed a max response, negative = inhibition of 2.73%.
For `COc1ccccc1NC(=O)C1=C(C)NC(=O)NC1c1ccc(C)s1` (stereo not drawn), the max response, negative = inhibition was -4.66%.
